According to paper PMC13494018:

B1: design_376_bf9d4634-8475-4fdb-a175-1db49a23bdcd_2064_dldesign_0_cycle1_af2pred (protein)
chain: SEKEEIIKRAKEVAERARKVAAEAKEIGPAALPVLNKATEARALANAARDLAEAGGNLEVAKEVLKEAEELLKKAEEELKKLKKE
B2: design_376_bf9d4634-8475-4fdb-a175-1db49a23bdcd_1567_dldesign_0_cycle1_af2pred (protein)
chain: SAEEEIKKKAKELEKAGAAALFELADASKEEAPKYAAKIDKAIADLKALGKAATPELGKELFAKADKLQATRDRIMEDIES
B3: design_376_bf9d4634-8475-4fdb-a175-1db49a23bdcd_2333_dldesign_0_cycle1_af2pred (protein)
chain: SEIAEKLAEWAEKAKASTREEAKAILDELLADEETKEYAELALEIVKDIAGEDAPAEAIGLALRIASDAAEA
B4: design_376_bf9d4634-8475-4fdb-a175-1db49a23bdcd_1727_dldesign_0_cycle1_af2pred (protein)
chain: STEEAIKKALEMAEKIAKATPETGAEATKIRDELLEYIAEFAEKGTVEGTKAVAEALREQAEKASPEAAKSLRAAARFAEALAKAKA
B5: design_376_bf9d4634-8475-4fdb-a175-1db49a23bdcd_2272_dldesign_0_cycle1_af2pred (protein)
chain: AEEYLKEAKKYLEEAKKVAEKNPKAKPAYERGKKKYEEYLKKAKETGDYEEYAKKAYIAADQALEHAEFIAK
B6: design_376_bf9d4634-8475-4fdb-a175-1db49a23bdcd_1797_dldesign_0_cycle1_af2pred (protein)
chain: AADEAKAKAKAALDAAAAAAAKVDPKKAPEVKARAAKAKATLDKLYADFKDDPEIATEVANIFLKGAEALLKEIKAA
B7: design_376_bf9d4634-8475-4fdb-a175-1db49a23bdcd_888_dldesign_0_cycle1_af2pred (protein)
chain: GVVEKAKKISEAVRAEHKAKATTKLAKADPSQAAAAKAAAEEAKKAAEKAEEADKETAKAAKAAGKEAEAAAKA
B8: design_376_bf9d4634-8475-4fdb-a175-1db49a23bdcd_1192_dldesign_0_cycle1_af2pred (protein)
chain: GTEKTKKISDHLRKAVSAAKKAVAIAKKAGIGEEMQKTFSELRDAVVDGDLEKAKEYAKKLLELGKKVPEAYEYAKEAAEEALKAVE
B9: design_376_bf9d4634-8475-4fdb-a175-1db49a23bdcd_1609_dldesign_0_cycle1_af2pred (protein)
chain: AKEEARELAEKAYEAAKSTSEDLREDVEKDGIGPKAVKSISDNMIEWIEKVHEEVKVDEEAHKIAEEAIKYAKEEGEKNIELAKKR
B10: design_376_bf9d4634-8475-4fdb-a175-1db49a23bdcd_2226_dldesign_0_cycle1_af2pred (protein)
chain: KYKEEAKKKTEEELEKAAKAVSKENAPKVEKVKKEALKALEEDFSKAAEIIRNFAKEEKENHDVVKKYAAKASEALYEARAAKEVEER
B11: design_376_bf9d4634-8475-4fdb-a175-1db49a23bdcd_800_dldesign_0_cycle1_af2pred (protein)
chain: AKAELEKLKKEAAKHRQEMYFYGKASAKLGPKYKAEYEEHYAKALEAAKKIKELDPEEGKKYEEIVLKTKKRLEKEL
B12: design_376_bf9d4634-8475-4fdb-a175-1db49a23bdcd_1821_dldesign_0_cycle1_af2pred (protein)
chain: SNVKEANKKIDEATKLLVDARKAVYEKGKAAGPEVAAGAQKIIAGAVRGDVAPALADTPEVAALAKQMQAALDKAEKLENEAVKLLS
B13: design_376_bf9d4634-8475-4fdb-a175-1db49a23bdcd_1019_dldesign_0_cycle1_af2pred (protein)
chain: ILKEFAKLVSEAIKKATKADGLNGADIVWKEAEKSFKEVKEALKKGEEEAKKALEKAKERLEKAVEEAKKRGEA
B14: design_596_3e5f537c-0703-45f0-993f-ff416531349a_46_dldesign_0_cycle1_af2pred (protein)
chain: KYKELLKKAKELYEKAIAAAGDPAKAAAELKKANAAFTDALAEARAESKENFKKVRKEYGELKAKYEAAKAAA
B15: design_376_bf9d4634-8475-4fdb-a175-1db49a23bdcd_1294_dldesign_0_cycle1_af2pred (protein)
chain: SVKENTKEAAKKLEEKYGAEFAKIGPEYAAKMAAAAKEAAKKPTSADAIILMRDAYDELKKEADAALAAA
B16: design_376_bf9d4634-8475-4fdb-a175-1db49a23bdcd_2363_dldesign_0_cycle1_af2pred (protein)
chain: AEEEAKQKELIKEMARHIQEAREYRNAAEKLPEKKEEYVKKALEHVEKALEAAEELIKNPKYKEYGEKGKKRAEEVRKKIEEVK
B17: design_376_bf9d4634-8475-4fdb-a175-1db49a23bdcd_2298_dldesign_0_cycle1_af2pred (protein)
chain: GLEEKAKKAVEKAKEYLKKAKAAMEKGDYKSALAYAEQAIHAATAAIKIAKEDPSLKELEEEAKKILEEAKKLLEEAEKKL
B18: design_376_bf9d4634-8475-4fdb-a175-1db49a23bdcd_1182_dldesign_0_cycle1_af2pred (protein)
chain: EEEEKQKVKEEAAKNVEEAVEAAGELIAKHPELREKAYKLRKEAIRLSQEAGKAAEKDLEEGKKYLEESKEKVKEIKKLAEE
B19: design_376_bf9d4634-8475-4fdb-a175-1db49a23bdcd_2406_dldesign_0_cycle1_af2pred (protein)
chain: HMEELEKLLKEAEKAAKEAAEAYKKDPAEGKKWASKARDLSIEAISLDPSAYEKAKEIAEKVAEVDPEAGKKIKAILERTYEALKRA
B20: design_596_3e5f537c-0703-45f0-993f-ff416531349a_466_dldesign_0_cycle1_af2pred (protein)
chain: EEERTKLIKEASDLRREAIALLREAGKAADPATAGAAVFAIPDLEAFTAAAAAAAKAYPELAATWEAAAAKATASHAAVEKAEKL
B21: design_376_bf9d4634-8475-4fdb-a175-1db49a23bdcd_869_dldesign_0_cycle1_af2pred (protein)
chain: REAALAAGAARLEAALAASPAAPAAAAALRAALEAGADAADVILAVQDVLAEAGAAKEDLSAAAKAAAEAVRLYS
B22: design_376_bf9d4634-8475-4fdb-a175-1db49a23bdcd_2270_dldesign_0_cycle1_af2pred (protein)
chain: SMAREKARKESEELRELVKKAREIAKEAKEKAKEKGPEAQKIAKEAAKEAAKAVWYFPDKEKSEKALQKAEELLKEI
B23: design_376_bf9d4634-8475-4fdb-a175-1db49a23bdcd_1125_dldesign_0_cycle1_af2pred (protein)
chain: VEEAAKKAKEKVKEVAEKATKEAPETADIAKALAENAEKKIDELAKKGAPKEALEKAAEKAIKTIKAVKKSALELK
B24: design_596_3e5f537c-0703-45f0-993f-ff416531349a_232_dldesign_0_cycle1_af2pred (protein)
chain: LKAEAAEKSAEARELIAEAETLAKNIKNLSKEEAKEALKVAEEALKKAKEAAKLMAKVGEEELGKKLLERAKKAYKETKEAVKKKLK
B25: design_376_bf9d4634-8475-4fdb-a175-1db49a23bdcd_1954_dldesign_0_cycle1_af2pred (protein)
chain: MTAEEAIKKIEEAAEKASKELKEIGKKNPAVAAYAKAASERVKRRAKRAIKEIKEKGLTGVQAEGLAEAASYFAEDQAENAKKKAEEA
B26: design_376_bf9d4634-8475-4fdb-a175-1db49a23bdcd_1417_dldesign_0_cycle1_af2pred (protein)
chain: MEEDEKKVEEVKKRGKEVAEKAKKSTPEEAEELRKEFTRYAAEVGGKASPEARNKIQEIRAEANGEIALAIIKKK
B27: design_376_bf9d4634-8475-4fdb-a175-1db49a23bdcd_2125_dldesign_0_cycle1_af2pred (protein)
chain: SPYQKKLEEEAEEIIARARKLAEEAREAAKKAGPKIKSLADEAISYAAIARSLARDGVKYGEKYLELAKEELAKAEELAKEAVKLAKE
B28: design_376_bf9d4634-8475-4fdb-a175-1db49a23bdcd_2229_dldesign_0_cycle1_af2pred (protein)
chain: MAEKIKKAITEAREKYADARGYAYAAKKDPKFLPEAVKAADAAAAAWEALAKLDPANKAIYDANAAKAKAIGDAAKAAL
B29: design_376_bf9d4634-8475-4fdb-a175-1db49a23bdcd_2407_dldesign_0_cycle1_af2pred (protein)
chain: MEEEEKKKKEEAKKLAKELGNLLIEAFDADVEDEEKGEEKLKEAKKLAKELKKLDPELGKKAEKRIKRFEESMKIAKELKEK
B30: design_376_bf9d4634-8475-4fdb-a175-1db49a23bdcd_1553_dldesign_0_cycle1_af2pred (protein)
chain: HEEAEKAIEKAKEYFKELVKELEKLDPKAGAKMKELAEKGKKVLERMKEYSPEDVKETAESIMKGAEKEFEKLKKEAEA
B31: design_376_bf9d4634-8475-4fdb-a175-1db49a23bdcd_2428_dldesign_0_cycle1_af2pred (protein)
chain: MEEAIKKLKEIAKKLKELSKEAEKLAKEYPKVKNEALKVSGYAETAADQAESALKNKEKAAEAAKWAEKRLEKVEKDLKEVKKKAK
B32: design_596_3e5f537c-0703-45f0-993f-ff416531349a_338_dldesign_0_cycle1_af2pred (protein)
chain: GSMEEKKKKEVEEAEKEAEKILEKAKKEAEKAAKKSPAQAVEVALEALSELKYLGSKYPEKAEEFEKRGRELVEEYKKKAE
B33: design_376_bf9d4634-8475-4fdb-a175-1db49a23bdcd_1228_dldesign_0_cycle1_af2pred (protein)
chain: DAALKALATKLQEEGLAWADKAYEAMQIIDPKEAPKVASDILRDFARANKLYAEDPAKGAAALAAARAKVEAIVALAKKVS
B34: design_376_bf9d4634-8475-4fdb-a175-1db49a23bdcd_1330_dldesign_0_cycle1_af2pred (protein)
chain: AVEEKLKEYTKKAEEYIEKLEKLDPEKAKELRKELEEAKKLTPEEALKKVKEIAAKASEAYYQAKAEEDAKK
B35: design_376_bf9d4634-8475-4fdb-a175-1db49a23bdcd_1020_dldesign_0_cycle1_af2pred (protein)
chain: MGKKIHDVVKKAAEEARKAAEKAGADGELVRKAAYTAGWYYIAGDEEEAKKIVELAKKAEPKFAKTVEELMKKALEAAKKALEE
B36: design_596_3e5f537c-0703-45f0-993f-ff416531349a_73_dldesign_0_cycle1_af2pred (protein)
chain: AEKEKEAQKLLEEMVEYGEKKAKEAEKLNPKAGERIRRARERYEKYAKDPEKAKQYVEALKEYADHVVEAAKK
B37: design_376_bf9d4634-8475-4fdb-a175-1db49a23bdcd_2251_dldesign_0_cycle1_af2pred (protein)
chain: GAASAAEEAKGHAIAAEAYALSGKKKEEALEDAKKAGEYAKKATPEYQAAVKKLFEKKVERVKAKPESAETAEKMKALFEEVVA
B38: design_596_3e5f537c-0703-45f0-993f-ff416531349a_8_dldesign_0_cycle1_af2pred (protein)
chain: EEEEREKVIKKAKEVLDRNGKKALEYAKIVPEVAPEVEKTIKESRAEIEKAAGLSLEEAQKAAAAAVHKVQELRAEAYFLAEKKK

What follows are binders tested against VTCN1, Q7Z7D3.
Chain of VTCN1, Q7Z7D3 (Q7Z7D3 whole entry): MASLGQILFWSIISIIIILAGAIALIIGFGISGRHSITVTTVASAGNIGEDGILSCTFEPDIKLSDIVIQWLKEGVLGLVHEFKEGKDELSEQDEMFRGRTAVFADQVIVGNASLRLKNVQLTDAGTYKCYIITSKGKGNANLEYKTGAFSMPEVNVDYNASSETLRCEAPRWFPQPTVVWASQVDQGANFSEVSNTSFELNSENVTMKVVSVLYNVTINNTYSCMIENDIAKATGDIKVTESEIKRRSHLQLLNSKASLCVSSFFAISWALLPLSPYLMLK

Binding in a display sort, inactive:
B1 not found
B2 not found
B3 not found
B4 not found
B5 not found
B6 not found
B7 not found
B8 not found
B9 not found
B10 not found
B11 not found
B12 not found
B13 not found
B14 not found
B15 not found
B16 not found
B17 not found
B18 not found
B19 not found
B20 not found
B21 not found
B22 not found
B23 not found
B24 not found
B25 not found
B26 not found
B27 not found
B28 not found
B29 not found
B30 not found
B31 not found
B32 not found
B33 not found
B34 not found
B35 not found
B36 not found
B37 not found
B38 not found
